The record followed here is PubChem BioAssay AID2559 (National Center for Advancing Translational Sciences (NCATS), 2010).

The other results are listed elsewhere or left out. Where a call stands in place of a potency, no number is given. The source made the active and inactive calls.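 How the source made its calls: active means compounds giving a full or partial concentration-response curve, as inhibitors or activators; inconclusive means weak, top-dose-only or unclear curve responses; inactive means no response at any tested dose.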

The target in the experiment is Pyruvate kinase (Leishmania mexicana) (UniProt Q27686). In words: Confirmation Assay for Inhibitors of Leishmania Mexicana Pyruvate Kinase (LmPK). The following applies: purified LmPK, Kinase-Glo ATP luminescence, 1 h; series mostly up to 57.5 µM. An excerpt: NIH Chemical Genomics Center [NCGC] Malcolm Walkinshaw, Hugh Morgan, Linda Gilmore University of Edinburgh, UK MLPCN Grant: 1 R03 MH085697-01 NCGC Assay Overview: Pyruvate kinase (L. Mexicana) (LmPK) enzyme was supplied as a highly purified (>95% pure) sulphate-free preparation from University of Edinburgh, UK and assayed for its ability to generate ATP from ADP using phosphoenolpyruvate (PEP) as a substrate. ATP generation was detected in a coupled reaction by luciferase-mediated luminescence, an ATP-dependent process. […] The enzyme was assayed at an intermediate level of activity to screen for both inhibitors and activators.
Chain of Pyruvate kinase (Leishmania mexicana) (Q27686 whole entry, looked up): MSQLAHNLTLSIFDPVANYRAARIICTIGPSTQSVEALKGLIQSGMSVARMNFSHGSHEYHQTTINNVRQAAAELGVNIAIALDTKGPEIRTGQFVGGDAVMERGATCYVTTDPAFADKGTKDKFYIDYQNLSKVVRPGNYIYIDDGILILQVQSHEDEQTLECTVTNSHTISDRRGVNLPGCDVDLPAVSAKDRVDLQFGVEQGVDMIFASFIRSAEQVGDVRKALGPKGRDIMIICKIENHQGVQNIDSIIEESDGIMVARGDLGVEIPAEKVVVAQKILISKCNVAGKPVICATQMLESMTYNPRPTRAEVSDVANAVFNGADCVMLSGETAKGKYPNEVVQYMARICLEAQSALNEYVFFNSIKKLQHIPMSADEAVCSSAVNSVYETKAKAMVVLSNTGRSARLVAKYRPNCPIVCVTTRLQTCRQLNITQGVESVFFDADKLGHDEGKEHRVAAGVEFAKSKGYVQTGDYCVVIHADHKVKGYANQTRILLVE
NCGC Assay Protocol Summary: Three uL of enzyme mix (kept on ice) in assay buffer (50 mM Imidazole pH7.2, 50 mM KCl, 7 mM MgCl2, 0.01% Tween 20, 0.05% BSA) containing PEP (0.5 mM final concentration) and LmPK (0.1 nM final concentration) was dispensed into white solid bottom 1,536 well microtiter plates. 23 nL of compound were delivered by a pin tool and 1 uL of ADP mix in assay buffer (r.t; 0.1 mM final ADP concentration) was added. Plates were incubated at room temperature for 1 hour. Two uL of detection mix (Kinase-Glo, Promega; at 4 degree Celsius protected from light) was added and luminescence read by a ViewLux (Perkin Elmer) at 1 second exposure/plate. Data were normalized to the uninhibited and AC100 inhibition (no enzyme). To monitor activation, the first column contained a five-fold concentration of LmPK (0.5 nM).
For `Cn1cc(CN2CCCCC2c2ccccn2)c(-c2ccc3c(c2)OCCO3)n1` (configuration not stated), the Potency entry was “inactive”.

On to `COc1ccc(-c2cc(C(F)(F)F)nc(NCc3cccnc3)n2)cc1`, for which the Potency entry was “inactive”.

As for `COCCN(C(=O)c1ccco1)c1nnc(-c2ccc(OC)cc2)s1`, the Potency result is “inactive”.

With `COc1ccc(-c2cn3ccc(C)cc3n2)cc1`, the Potency was 9.19 µM (active).

With `COc1ccc(C(=O)C[n+]2ccc(N)c(C)c2C)cc1`, the Potency entry is “inactive”.

On to `CC(=O)N(C1=C(Cl)C(=O)c2ccccc2C1=O)c1ccc(C(=O)O)cc1`, for which the Potency is 2.59 µM (active).

As to `CN1CC(c2ccccc2)C2(COc3ccccc3C2=O)C12C(=O)Nc1ccccc12` (configuration not stated), the Potency result is “inactive”.
